Most compounds without a hit are left out; they make up all but 2.8% or so of the library.
SKKanGAS inh: S. pyogenes SKKanGAS growth inhibitors in kanamycin, primary screen, streptokinase expression inhibitor project, SKKanGAS strain, BacTiter-Glo luminescence; 6 h; inhibition, % at 7.5 µM; 1.3% of 300,000 active; AID 1662, 2009;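 active = mean replicate score, as percent of positive control median, at least 50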;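 also: strain carries kanamycin resistance gene driven by streptokinase promoter and grows in 40 µg/ml kanamycin; loss of luminescence reflects streptokinase promoter inhibition or plain growth inhibition; 0% = median of DMSO wells and 100% = positive control at its reference dose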
Granule exo inh: LAMP-1 surface exposure blockers, TALL-104 cells – cell-based, flow cytometry, MLPCN library, primary screen; TALL-104 LAMP-1 surface exposure; cells stimulated with thapsigargin and PMA; inhibition, % at 10 µM; 0.66% of 360,000 active; AID 651702, 2012;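 active = inhibition above about 55%, limit read from the data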
IDE cell activ: human IDE activators in live cells, primary screen, fluorescence polarization, HEK cells, FAbeta-B substrate | Insulin-degrading enzyme (Homo sapiens), P14735 | FAbeta-B cleavage; 0% vehicle, 100% cell-free pure enzyme wells | activation, % at 5.96 µM | 0.073% of 340,000 active | AID 493087, 2011;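 active = activation above the mean of all tested compounds plus 3 SD, set per screening campaign, cut at about 17% in these data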
Target sequence (P14735 whole entry, looked up): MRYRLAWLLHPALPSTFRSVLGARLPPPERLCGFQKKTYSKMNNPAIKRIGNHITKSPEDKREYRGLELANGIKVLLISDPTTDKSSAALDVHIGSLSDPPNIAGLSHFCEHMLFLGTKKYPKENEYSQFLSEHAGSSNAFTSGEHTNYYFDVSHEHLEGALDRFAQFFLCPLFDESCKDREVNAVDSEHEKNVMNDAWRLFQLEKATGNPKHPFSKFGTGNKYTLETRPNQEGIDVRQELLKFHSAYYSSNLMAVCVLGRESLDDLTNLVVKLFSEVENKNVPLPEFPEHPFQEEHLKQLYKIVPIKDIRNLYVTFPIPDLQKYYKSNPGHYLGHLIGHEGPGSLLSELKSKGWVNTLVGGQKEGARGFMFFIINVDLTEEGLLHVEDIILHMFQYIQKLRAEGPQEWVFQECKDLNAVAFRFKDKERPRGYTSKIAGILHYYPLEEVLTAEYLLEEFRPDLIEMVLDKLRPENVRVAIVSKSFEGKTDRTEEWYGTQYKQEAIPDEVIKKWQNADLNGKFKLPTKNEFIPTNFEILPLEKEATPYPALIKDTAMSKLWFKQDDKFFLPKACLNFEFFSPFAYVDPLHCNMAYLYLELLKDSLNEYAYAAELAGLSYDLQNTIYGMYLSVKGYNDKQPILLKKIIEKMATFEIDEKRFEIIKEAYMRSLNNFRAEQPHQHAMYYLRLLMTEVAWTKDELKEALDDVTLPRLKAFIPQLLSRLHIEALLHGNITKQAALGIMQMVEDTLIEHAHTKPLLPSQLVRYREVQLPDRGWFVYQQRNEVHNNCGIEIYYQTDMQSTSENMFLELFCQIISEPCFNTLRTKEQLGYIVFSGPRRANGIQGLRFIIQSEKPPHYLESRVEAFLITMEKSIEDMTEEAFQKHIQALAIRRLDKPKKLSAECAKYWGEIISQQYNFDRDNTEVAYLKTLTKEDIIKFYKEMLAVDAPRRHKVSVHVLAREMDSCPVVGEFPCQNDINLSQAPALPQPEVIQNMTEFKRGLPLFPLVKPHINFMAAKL
PP1 counter: PP1-alpha phosphatase inhibitors, primary screen, counter-screen for PP5 inhibitor project, biochemical, fluorescence, OMFP substrate, single point; purified PP1alpha; inhibition, % at 6.7 µM; 0.9% of 320,000 active;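 active = inhibition above the mean inhibition of all tested compounds plus 3 SD, computed separately for each screening campaign, cut at about 15% in these data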
PP5 primary: PP5 phosphatase inhibitors, primary screen, biochemical, fluorescence. purified PP5c, OMFP substrate fluorescence. inhibition, % at 6.7 µM. 0.18% of 320,000 active. AID 1987, 2009;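 active = inhibition above the campaign's mean inhibition across all tested compounds plus 3 SD, cut at about 9.5% in these data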;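 also: 0% = DMSO only and 100% = 100 µM cantharidin control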
IDE inh: human IDE inhibitors in live cells, primary screen, fluorescence polarization, HEK cells, FAbetaB substrate. FAbetaB cleavage. inhibition, % at 5.59 µM. 0.41% of 320,000 active;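 active = percent inhibition above the average of all tested compounds plus 3 SD, set per screening campaign, cut at about 16% in these data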;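 also: IDE supplied by intact live HEK cells; FP after avidin binding of uncleaved biotin substrate so inhibition keeps polarization high; 0% = DMSO wells and 100% = 60 µM reference IDE inhibitor Ii1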
IDE inh confirm: human IDE inhibitors in live cells, confirmation, fluorescence polarization, HEK cells, FAbetaB substrate | shares compounds with IDE inh | FAbetaB cleavage | inhibition, % at 5.59 µM | 51% of 1,200 active;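 active = mean inhibition across triplicate wells above the cutoff set by the earlier primary insulin-degrading enzyme screen, cut at about 16% in these data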;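 also: 0% = DMSO wells and 100% = 60 µM reference IDE inhibitor Ii1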
HEK cytotox: cytotoxicity in HEK cells, cytotoxicity control for IDE inhibitor project, cell-based, luminescence | inhibition, % at 5.59 µM | AID 449730, 2010 | HEK293 cytotoxicity, ATP luminescence | shares compounds with IDE inh | 28% of 1,200 active; in the data active = inhibition above about 22%;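 also: 0% = vehicle wells and 100% = reference cytotoxic drug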
IDE FP artifact: fluorescent or optically active artefacts, dose response, artefact control for IDE inhibitor project, biochemical, fluorescence polarization | 30 tested, under 10 active | shares compounds with IDE inh | IC50, µM | FP counterscreen for fluorescent artifacts, IDE probe project; call rule not given here
* marks the source's active call; other numbers are inactive results; x = not tested or not shown.

SMILES | SKKanGAS inh | Granule exo inh | IDE cell activ | PP1 counter | PP5 primary | IDE inh | IDE inh confirm | HEK cytotox | others
CCOC(=O)c1c(NC(=O)COC(=O)CNC(=O)c2ccco2)sc(C(C)=O)c1C | 2 | 3 | -7 | 0 | 1 | 17* | 9 | 6
O=C(Nc1cccc(C(F)(F)F)c1)c1csc(Cc2cccc(C(F)(F)F)c2)n1 | x | x | x | x | x | x | x | x | IDE FP artifact=>55
NC(=O)c1ccsc1NC(=O)CSc1nncs1 | x | -1 | 1 | x | x | x | x | x
O=C(NCc1nc2ccccc2[nH]1)c1ccco1 | -3 | 0 | 4 | -5 | -1 | 5 | x | x
COc1ccc2nc(NC(=O)CN(c3ccc(C)cc3)S(=O)(=O)c3c(C)nn(C)c3C)sc2c1 | 26 | 1 | -1 | 1 | 4 | 16* | 5 | 15
C=CCc1cc(/C=C2/NC(=S)NC2=O)cc(OC)c1O | 5 | 1 | -48 | 1 | 4 | 36* | 88* | 8
COc1ccccc1C(=O)NCC(=O)OCC(=O)c1ccc2c(c1)-c1ccccc1C2 | 7 | -2 | -7 | 9 | 3 | 22* | 6 | 9
CC(=O)N/C(=C\c1ccccc1)C(=O)OCC(=O)NC(C)C12CC3CC(CC(C3)C1)C2 (stereo not given) | -6 | 0 | -1 | 1 | 4 | 17* | -5 | 15
COc1ccc(S(=O)(=O)N2CCOC2CNC(=O)C(=O)NCc2ccccc2OC)cc1 (stereo not given) | 0 | -4 | 2 | 0 | -8 | 6 | x | x
Cc1cc2cc(C(c3nnnn3Cc3ccccc3)N3CCc4ccccc43)c(=O)[nH]c2cc1C (stereo not given) | 13 | 0 | 1 | 9 | 5 | 16* | 3 | 9
Cc1cc(Cl)ccc1OCC(=O)Nc1ccc(CN2CCOCC2)cc1 | 4 | 0 | -5 | x | x | x | x | x
CCc1nc2c(OCC(=O)N3CCOCC3)cccn2c1N(C=O)Cc1ccccc1 | x | -3 | x | x | x | x | x | x
Cc1ccc(C(=O)OCN2C(=O)c3ccccc3C2=O)c(O)c1 | -1 | 2 | -2 | 2 | 2 | 9 | x | x
Cc1cccc(N2CCN(C(=O)CCCn3c(=O)c4cccn4c4cccnc43)CC2)c1C | 24 | 9 | -11 | 1 | 8 | 25* | 7 | 23*
O=c1[nH]c(SCc2nc3c(cnn3-c3ccccc3)c(=O)[nH]2)nc2ccccc12 | x | 0 | 3 | x | x | x | x | x
CC1CCN(CCc2nc3cc(NC(=O)NC4CCCCC4)ccc3n2C)CC1 | -2 | -2 | -18 | -3 | 1 | 19* | 3 | 11
O=C(/C=C/c1ccc(F)cc1)N1CCCN(C(=O)/C=C/c2ccc(F)cc2)CC1 | 4 | 3 | -12 | -1 | 0 | 24* | 7 | 6
CCn1c(=O)c(C(=O)Nc2ccc(C)cc2)c(O)c2ccccc21 | -3 | 10 | 2 | -5 | 1 | -3 | x | x
Cc1ccc2c(CC(=O)NC3=NCCS3)coc2c1 | 5 | -1 | 3 | -6 | 1 | 6 | x | x
O=C(c1ccco1)c1coc2c1cc(O)c1ccccc12 | -16 | -4 | 2 | -2 | 3 | -3 | x | x
COc1ccc(C2C(C(C)=O)=C(C)N=c3s/c(=C\c4cc(C)n(C)c4C)c(=O)n32)c(OC)c1 (stereo not given) | 19 | -3 | -39 | 2 | 5 | 116* | 26* | 10
O=C(CCn1nnc2ccccc21)Nc1nnc(COc2ccccc2F)s1 | -12 | -3 | -3 | 1 | 4 | 4 | x | x
CN(C)c1ccc(/C=C(\C#N)C(=O)Nc2nc3c(s2)CCN(Cc2ccccc2)C3)cc1 | 9 | 3 | -28 | 2 | 0 | 38* | 58* | 11
CC1CCCCC12NC(=O)N(CC(=O)NNC(=O)c1ccc(Br)cc1)C2=O (stereo not given) | x | -2 | 3 | x | x | 4 | x | x
C=CCN1C(=O)/C(=C/C=C2/N(CC)c3ccc(S(=O)(=O)N(C)C)cc3N2CC)SC1=S | 23 | 1 | -101 | -4 | -2 | 22* | 160* | 39*
SMILES | SKKanGAS inh | Granule exo inh | IDE cell activ | PP1 counter | PP5 primary | IDE inh | IDE inh confirm | HEK cytotox | others
Cc1ccccc1S(=O)(=O)N1C[C@H]2[C@H]3C(=O)N(c4ccccc4)C(=O)[C@H]3CC(=O)[C@H]2[C@@H]1c1ccc(Cl)cc1 | x | -1 | x | x | x | x | x | x
CCN(CC)c1ccc(/C=C(/C#N)c2nc3ccccc3[nH]2)c(OC(C)C)c1 | 40 | 4 | -154 | 8 | 4 | 141* | 149* | 32*
Cc1cccc(S(=O)(=O)NC(=O)C2(C)CCN2C(=O)CCC2CCCC2)c1 (stereo not given) | x | 8 | x | x | x | x | x | x
Cc1ccc(NC(=O)CSc2nnc(-c3cccc(Cl)c3)n2Cc2ccco2)c(C)c1 | x | x | x | x | x | x | x | x | IDE FP artifact=>55
Cc1ccc[n+](CC(=O)c2ccc(-c3ccccc3)cc2)c1 | -6 | 0 | 1 | 1 | 2 | 22* | 8 | 16
CCCCN(C(=O)CSCC(=O)Nc1ccc(OC)cc1)c1c(N)n(Cc2ccccc2)c(=O)[nH]c1=O | 3 | 6 | 0 | -2 | 2 | -4 | x | x
Cc1sc2ncnc(N3CCC(C(=O)NNC(=O)COc4ccc(Br)cc4)CC3)c2c1C | 26 | 7 | -10 | -1 | 0 | 22* | 13 | 11
CCN1/C(=C/c2ccc3cc(C)ccc3[n+]2CC)Sc2ccccc21 | x | 45 | -58 | 8 | 1 | 91* | 136* | 113*
O=C(Cc1cccc(C(F)(F)F)c1)NCc1cccnc1 | 2 | 0 | 2 | 2 | 2 | 4 | x | x
COc1ccc(C(=O)NNC2=Nc3cccc4cccc2c34)cc1 | 38 | 2 | -1 | -1 | 0 | -5 | x | x
CCn1c(=O)c(C(=O)CN2CCCc3ccccc32)c(N)n(Cc2ccccc2)c1=O | 28 | 2 | -4 | 6 | 4 | 37* | 10 | 17
O=[N+]([O-])c1ccc(Cl)c(/C=N/n2c(COc3ccccc3)n[nH]c2=S)c1 | 1 | -1 | 3 | -3 | -1 | -1 | x | x
O=[N+]([O-])c1ccc(COc2ccc(-c3[nH]ncc3-c3ccccc3)c(O)c2)cc1 | 18 | 11 | 9 | 3 | 4 | -1 | x | x
Cc1nc2ccc(NC(=O)c3ccc(Cl)c(S(=O)(=O)N(C)c4ccccc4)c3)cc2s1 | 17 | 18 | -6 | 2 | 3 | 26* | 3 | 54*

From PubChem
